Experimental data taken from PubChem BioAssay (Tox21).
Results filed as inconclusive are left out. The source made the active and inactive calls. Unless noted, calls come from the whole dose curve; as a rule, active = well fitted curve in the direction sought with a large enough effect in the repeat runs; inconclusive = weak or mixed curves; inactive = no such curve, though single readings can be large; an effect the other way counts as inactive or inconclusive.

Legend:
[1] = qHTS assay to identify small molecule antagonists of the vitamin D receptor (VDR) signaling pathway - cell viability counter screen (AID 743225); conditions: VDR-bla HEK293T viability, CellTiter-Glo luminescence, 16 h; series mostly up to 61 µM; note: % is set by controls: 0 for no effect and ±100 for the full control effect; nearly all actives have a fitted effect of over 50% in size
Summary of the method: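 HEK293T VDR-bla; cpd + 1a,25-(OH)2D3 3 nM final, 16 h 37C/5% CO2; B/G FRET substrate 2 h RT; then CellTiter-Glo 30 min RT, luminescence.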

[2] = qHTS assay to identify small molecule agonists of the endoplasmic reticulum stress response signaling pathway - cell viability counter screen (AID 1159517; calls by dose curve; note: % is set by controls: 0 for no effect and ±100 for the full control effect; nearly all actives have a fitted effect of over 50% in size); conditions: ESRE-bla HeLa viability, CellTiter-Glo luminescence, 5 h; series mostly up to 61 µM
Summary of the method: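 ESRE-bla HeLa cells (1,500/well) were plated overnight at 37 C and exposed to compounds for 5 hr. After the 2 hr beta-lactamase substrate read, CellTiter-Glo went into the same wells, and luminescence was read after 30 min at room temperature.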

[3] = qHTS assay to identify small molecule antagonists of the retinoid-related orphan receptor gamma (ROR-gamma) signaling pathway - cell viability counter screen (AID 1159520); conditions: Tet-on RORgamma CHO cells viability, ATP luminescence, 16 h; series mostly up to 92.4 µM; note: % is set by controls: 0 for no effect and ±100 for the full control effect; nearly all actives have a fitted effect of over 50% in size
Summary of the method: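 Cytotoxicity was read from cellular ATP (CellTiter-Glo luminescence) after 16 hr at 37 C with 1 uM doxycycline induction. The inducer was added 2 hr after compound transfer to Tet-on ROR gamma CHO cells.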

[4] = qHTS assay to identify small molecule agonists of the AP-1 signaling pathway - cell viability counter screen (AID 1159525; calls by dose curve; note: nearly all actives have a fitted effect of over 55% in size); conditions: ME-180 AP-1-bla cells viability, ATP luminescence, 5 h; series mostly up to 76.8 µM
Summary of the method: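 Intracellular ATP by Cell Titer Glo luminescence (30 min, RT) in the same ME-180 AP-1-bla wells after the 5 h compound exposure at 37 °C. Normalised to tetra n-octyl ammonium bromide and DMSO controls.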

[5] = qHTS assay to identify small molecule agonists of the AP-1 signaling pathway (AID 1159526; calls by dose curve; note: % is set by controls: 0 for no effect and ±100 for the full control effect); conditions: ME-180 (cervical carcinoma) AP-1-bla reporter, beta-lactamase FRET ratio, 5 h; series mostly up to 76.8 µM
[6] = qHTS assay to identify small molecule antagonists of the retinoid acid receptor (RAR) signaling pathway - cell viability counter screen (AID 1159551); conditions: C3RL4 cells viability, ATP luminescence (CellTiter-Glo), 6 h; series mostly up to 92.4 µM; note: % is set by controls: 0 for no effect and ±100 for the full control effect; nearly all actives have a fitted effect of over 35% in size
Summary of the method: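 Cytotoxicity counter screen: ATP content quantified by CellTiter-Glo luminescence in C3RL4 cells treated 6 hr at 37 C with compound and retinol (1 uM final). Cells plated at 1,000/well and cultured overnight before dosing.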

[7] = qHTS assay to identify small molecule antagonists of the retinoic acid receptor (RAR) signaling pathway (AID 1159552; note: % is set by controls: 0 for no effect and ±100 for the full control effect; nearly all actives have a fitted effect of over 50% in size); conditions: C3RL4 RARE luciferase reporter, retinol-stimulated, 6 h; series mostly up to 92.4 µM
Summary of the method: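 Retinol at 1 uM final stimulated RARE-luciferase expression in C3RL4 cells exposed to test compounds for 6 hr at 37 C. Reduced luminescence, read 30 min after detection reagent, indicated pathway antagonism.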

[8] = qHTS assay to identify small molecule agonists of the retinoic acid receptor (RAR) signaling pathway (AID 1159553); conditions: C3RL4 RARE luciferase reporter, agonist, 6 h; activation: at 73.3 µM (top of the series) unless noted; note: % is set by controls: 0 for no effect and ±100 for the full control effect
Summary of the method: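 Luminescence was measured 30 min after luciferase reagent addition at room temperature. Before that, C3RL4 reporter cells (1,000 per well, plated overnight) were treated with compound for 6 hr at 37 C and 5% CO2.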

[9] = qHTS assay to identify small molecule antagonists of the estrogen related receptor (ERR) signaling pathway from Tox21 library - cell viability counter screen (AID 1224834); conditions: ERR reporter cells viability, CellTiter-Fluor, 17.5 h; series mostly up to 92.4 µM; note: % is set by controls: 0 for no effect and ±100 for the full control effect; nearly all actives have a fitted effect of over 30% in size
Summary of the method: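 CellTiter-Fluor fluorescence, read after 30 min at 37 C, measures viability of ERR cells. Cells plated at 2,000/well and incubated 6 h before pin-tool compound addition, then exposed 17.5 hours at 37 C.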

[10] = qHTS assay to identify small molecule agonists of the endoplasmic reticulum stress response signaling pathway (AID 1159516; active = well fitted activation curve with a large enough effect in the signal ratio in the repeat runs, not every such curve was filed as active; the % refers to the signal ratio; note: % is set by controls: 0 for no effect and ±100 for the full control effect); conditions: ESRE-bla HeLa, ER stress beta-lactamase reporter, 5 h; series mostly up to 61 µM
Summary of the method: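 Ratiometric FRET readout (405 nm excitation; 460 and 530 nm emission) of a beta-lactamase gene driven by the ER stress response element, after 2 hr substrate loading. HeLa ESRE-bla cells were seeded overnight and treated with compounds for only 5 hr at 37 C.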

[11] = target: Retinoic acid receptor RXR-alpha (Homo sapiens) (UniProt P19793); test: qHTS assay to identify small molecule agonists of the RXR signaling pathway (AID 1159527; calls by dose curve; note: % is set by controls: 0 for no effect and ±100 for the full control effect; nearly all actives have a fitted effect of over 35% in size); conditions: HEK293T RXRa-UAS-bla, beta-lactamase ratio, 16 h; series mostly up to 76.8 µM
Summary of the method: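 Cells plated at 2,000/well, rested 5 hr at 37 C, pin-dosed with DMSO compound solutions, incubated 16 hr, then loaded with B/G FRET substrate for 2 hr at RT before dual-emission fluorescence reading.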

[12] = qHTS assay to identify small molecule agonists of the RXR signaling pathway - cell viability counter screen (AID 1159529); conditions: RXR-alpha-bla HEK293T viability, CellTiter-Glo, 16 h; series mostly up to 76.8 µM
Summary of the method: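 Steps: seed RXR-alpha-UAS-bla HEK 293T cells in assay medium containing 2% charcoal-stripped FBS; incubate 5 hr; add compounds in DMSO; incubate 16 hr at 37 C; after the bla read, add CellTiter-Glo and read luminescence at 30 min.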

[13] = target: Nuclear receptor ROR-gamma (Homo sapiens) (UniProt P51449); test: qHTS assay to identify small molecule antagonists of the retinoid-related orphan receptor gamma (ROR-gamma) signaling pathway (AID 1159521); conditions: Tet-on RORgamma CHO cells, RORE-luciferase, 16 h; series mostly up to 92.4 µM
Summary of the method: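 Cells were plated, rested 4 h at 37 C, exposed to compounds for 2 h, then given 1 uM final doxycycline hyclate to induce RORγ expression. After 16 h, ONE-Glo luminescence from the ROR response element reporter was measured.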

[14] = qHTS assay to identify small molecule antagonists of the estrogen related receptor (ERR) signaling pathway - cell viability counter screen (AID 1224818); conditions: ERR reporter cell line viability counter screen; series mostly up to 46.1 µM;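 note: viability measured after 17.5 h of compound exposure; % is set by controls: 0 for no effect and ±100 for the full control effect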
Summary of the method: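 Cytotoxicity counter screen: fluorescence from CellTiter-Fluor, added after 17.5 h compound exposure at 37 C and read 30 min later. ERR cell line seeded at 2,000 cells/well, preincubated 6 h before dosing.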

[15] = qHTS assay to identify small molecule antagonists of the estrogen related receptor (ERR) signaling pathway (AID 1224819); conditions: ERR reporter cell line, luciferase inhibition; series mostly up to 46.1 µM
Summary of the method: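 LOPAC library screened for antagonism as reduced One-Glo luminescence in ERR reporter cells (2,000/well). Compounds were added after 6 h pre-incubation and left 18 h at 37C; reading followed a 30 min room-temperature reagent step.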

[16] = qHTS assay to identify small molecule agonists of the estrogen related receptor (ERR) signaling pathway (AID 1224820); conditions: ERR reporter cell line, luciferase agonist mode; series mostly up to 46.1 µM; note: % is set by controls: 0 for no effect and ±100 for the full control effect
Summary of the method: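 An ERR cell line provided by NTP was seeded at 2,000 cells per well and allowed to settle for 6 h before compounds in DMSO were added. After 18 h at 37 C, luciferase activity was measured by One-Glo luminescence.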

[17] = test system: estrogen-related receptor alpha (ERRalpha) with PGC-1alpha coactivator, human; test: qHTS assay to identify small molecule antagonists of the estrogen related receptor signaling pathway with the pleiotropic PPARgamma coactivator (PGC) (AID 1224821; calls by dose curve); conditions: ERR/PGC reporter cell line, luciferase, antagonist mode; series mostly up to 46.1 µM
Summary of the method: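 A PGC/ERR cell line supplied by NTP is seeded, allowed 6 h at 37 C, and treated with test compounds in DMSO for 18 h. Signal is then measured as luciferase luminescence using One-Glo.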

[18] = qHTS assay to identify small molecule antagonists of the estrogen related receptor signaling pathway with the pleiotropic PPARgamma coactivator (PGC) cell viability counter screen (AID 1224822; note: % is set by controls: 0 for no effect and ±100 for the full control effect); conditions: ERR/PGC reporter cell line viability counter screen; series mostly up to 46.1 µM
Summary of the method: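 Viability counter-screen read by fluorescence intensity after 30 min with CellTiter-Fluor at 37 C; PGC/ERR reporter cells were exposed to compounds for 17.5 h at 37 C following a 6 h preincubation.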

[19] = qHTS assay to identify small molecule agonists of the estrogen related receptor signaling pathway with the pleiotropic PPARgamma coactivator (PGC) (AID 1224823); conditions: ERR/PGC reporter cell line, luciferase agonist mode; series mostly up to 46.1 µM; note: % is set by controls: 0 for no effect and ±100 for the full control effect
Summary of the method: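 Compounds dissolved in DMSO are added by pin tool to PGC/ERR cells that have settled for 6 h, and incubation continues 18 h at 37 C. Reporter output is measured as One-Glo luminescence.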

Chain of Retinoic acid receptor RXR-alpha (Homo sapiens) (P19793 whole entry, looked up): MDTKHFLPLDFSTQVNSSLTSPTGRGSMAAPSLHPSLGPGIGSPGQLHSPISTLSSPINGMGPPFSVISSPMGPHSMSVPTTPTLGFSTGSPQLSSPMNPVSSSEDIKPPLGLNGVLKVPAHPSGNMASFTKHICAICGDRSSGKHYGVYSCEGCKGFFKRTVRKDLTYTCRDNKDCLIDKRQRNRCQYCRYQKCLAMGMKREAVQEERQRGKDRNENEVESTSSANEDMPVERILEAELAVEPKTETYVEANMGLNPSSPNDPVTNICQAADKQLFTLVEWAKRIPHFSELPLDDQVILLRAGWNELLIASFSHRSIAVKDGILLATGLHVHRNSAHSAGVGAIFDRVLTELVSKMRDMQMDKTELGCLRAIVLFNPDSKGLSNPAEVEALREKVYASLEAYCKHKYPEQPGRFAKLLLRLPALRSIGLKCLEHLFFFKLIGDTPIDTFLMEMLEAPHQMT

CCOC(=O)C(C)Oc1ccc(Oc2cnc3cc(Cl)ccc3n2)cc1 (stereo not drawn)
inactive: Potency [1] | Potency [2] | Potency [3] | Potency [4] | Potency [5] | Potency [6] | Potency [7] | Potency [8] | Potency [9]

Cc1ccc(S(=O)(=O)NCl)cc1
inactive: Potency [10] | Potency [2] | Potency [3] | Potency [4] | Potency [5] | Potency [11] | Potency [12] | Potency [6] | Potency [9]

CNC[C@H](O)c1ccc(O)c(O)c1
inactive: Potency [2] | Potency [3] | Potency [13] | Potency [4] | Potency [5] | Potency [11] | Potency [6] | Potency [8] | outcome [14] | outcome [15] | outcome [16] | outcome [17] | outcome [18] | outcome [19] | viability change, negative = cytotoxic [9] 2.34% [at 19 µM]

c1ccc2c(c1)[nH]c1ccccc12
inactive: Potency [10] | Potency [2] | Potency [3] | Potency [4] | Potency [5] | Potency [11] | Potency [6] | Potency [7] | Potency [8] | Potency [9]

OC[C@H]1O[C@@H]2O[C@H]3[C@H](O)[C@@H](O)[C@@H](O[C@H]4[C@H](O)[C@@H](O)[C@@H](O[C@H]5[C@H](O)[C@@H](O)[C@@H](O[C@H]6[C@H](O)[C@@H](O)[C@@H](O[C@H]7[C@H](O)[C@@H](O)[C@@H](O[C@H]1[C@H](O)[C@H]2O)O[C@@H]7CO)O[C@@H]6CO)O[C@@H]5CO)O[C@@H]4CO)O[C@@H]3CO
inactive: Potency [1] | Potency [10] | Potency [2] | Potency [3] | Potency [13] | Potency [4] | Potency [5] | Potency [12] | Potency [6] | Potency [7] | Potency [9]

C1COCCN1
inactive: Potency [2] | Potency [3] | Potency [13] | Potency [4] | Potency [5] | Potency [11] | Potency [12] | Potency [6] | Potency [7] | Potency [8] | Potency [9]

Brc1nc2ccccc2s1
inactive: Potency [1] | Potency [2] | Potency [3] | Potency [13] | Potency [4] | Potency [5] | Potency [11] | Potency [12] | Potency [6] | Potency [7] | Potency [8] | Potency [9]

C=C1C[C@H]2[C@@H]3C=C(C)C4=CC(=O)CC[C@]4(C)[C@H]3CC[C@]2(C)[C@@]1(OC(C)=O)C(C)=O
inactive: Potency [1] | Potency [2] | Potency [3] | Potency [13] | Potency [4] | Potency [5] | Potency [11] | Potency [12] | Potency [6] | Potency [7] | Potency [8]
